Source: PubChem BioAssay (EPA / NIEHS)
Inconclusive results are not listed. Calls of active or inactive are those of the source. Rule for the calls: active = hit-call score of the fitted dose curve at least 0.9, where 1 is the maximum; inconclusive = response in the unintended direction; inactive = score below 0.9.

target: guinea pig Bradykinin Receptor B2 (BK2), BDKRB2 (gene 100135486) (UniProt O70526); experiment: NVS_GPCR_gBK2: NovaScreen (NVS) G Protein-Coupled Receptor Assay for guinea pig Bradykinin Receptor B2 (BK2) (AID 2283292)
Sequence (O70526 whole entry, looked up): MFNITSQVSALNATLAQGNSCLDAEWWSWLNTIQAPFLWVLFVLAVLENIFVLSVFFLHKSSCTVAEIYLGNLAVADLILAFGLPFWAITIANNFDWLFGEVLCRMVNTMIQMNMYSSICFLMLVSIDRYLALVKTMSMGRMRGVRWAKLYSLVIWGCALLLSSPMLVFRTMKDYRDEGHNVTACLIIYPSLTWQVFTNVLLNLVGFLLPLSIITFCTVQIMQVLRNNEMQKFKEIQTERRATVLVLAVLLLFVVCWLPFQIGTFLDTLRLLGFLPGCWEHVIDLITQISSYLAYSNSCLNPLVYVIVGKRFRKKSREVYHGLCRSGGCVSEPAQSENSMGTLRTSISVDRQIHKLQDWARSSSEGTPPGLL
Procedure, shortened: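 Guinea pig ileum membrane preparation incubated 1 h with radioligand and test chemical; bound counts measured after filtration. Primary duplicate screening at 25 uM, then singleton concentration series with a 50 uM top dose; DMSO as baseline.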

SMILES | outcome
C#CCN1C(=O)COc2cc(F)c(N3C(=O)C4=C(CCCC4)C3=O)cc21 | inactive
COC(=O)c1ccccc1S(=O)(=O)NC(=O)N(C)c1nc(C)nc(OC)n1 | inactive
CCC(C)(C)C(=O)OC1=C(c2ccc(Cl)cc2Cl)C(=O)OC12CCCCC2 | inactive

target: mouse Cholecystokinin, CCK2 Receptor (CCKB), Cckbr (gene 12426) (UniProt P56481); experiment: NVS_GPCR_mCKKBCentral: NovaScreen (NVS) G Protein-Coupled Receptor Assay for mouse Cholecystokinin, CCK2 Receptor (CCKB) (AID 2283293)
Sequence (P56481 whole entry, looked up): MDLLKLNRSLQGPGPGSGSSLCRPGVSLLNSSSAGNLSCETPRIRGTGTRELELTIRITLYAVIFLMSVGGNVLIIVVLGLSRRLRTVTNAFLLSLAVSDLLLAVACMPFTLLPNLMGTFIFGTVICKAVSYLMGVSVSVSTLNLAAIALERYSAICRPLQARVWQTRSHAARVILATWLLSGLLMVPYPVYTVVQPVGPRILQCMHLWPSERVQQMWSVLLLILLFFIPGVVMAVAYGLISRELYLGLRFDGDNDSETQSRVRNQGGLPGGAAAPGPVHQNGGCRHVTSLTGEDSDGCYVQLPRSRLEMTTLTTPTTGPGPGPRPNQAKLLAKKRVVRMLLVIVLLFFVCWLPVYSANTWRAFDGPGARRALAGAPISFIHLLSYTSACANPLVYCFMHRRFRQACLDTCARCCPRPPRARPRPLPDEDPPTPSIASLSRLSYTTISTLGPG
Procedure, shortened: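 Mouse forebrain membrane preparation incubated 2 h with chemical and radioligand; bound radioactivity counted after filtration. Single-concentration duplicate screen at 25 uM, then concentration series to 50 uM max for hits, DMSO as baseline.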

SMILES | outcome | AC50
CCc1ccc(C(=O)NN(C(=O)c2cc(C)cc(C)c2)C(C)(C)C)cc1 | inactive | –
CC(C)(C)C(O)C(Oc1ccc(Cl)cc1)n1cncn1 (centres undefined) | inactive | –
Oc1ccc(Cl)cc1Cc1ccccc1 | – | 19.8 µM (active) [middle of 4 runs]
CCCN(CCOc1c(Cl)cc(Cl)cc1Cl)C(=O)n1ccnc1 | – | 6.71 µM (active)
CC[C@H](C)[C@H]1O[C@]2(C=C[C@@H]1C)C[C@@H]1C[C@@H](C/C=C(\C)[C@@H](O[C@H]3C[C@H](OC)[C@@H](O[C@H]4C[C@H](OC)[C@@H](O)[C@H](C)O4)[C@H](C)O3)[C@@H](C)/C=C/C=C3\CO[C@@H]4[C@H](O)C(C)=C[C@@H](C(=O)O1)[C@]34O)O2 (tested in a mixture with another compound) | – | 12.4 µM (active)
CCC(C)(C)C(=O)OC1=C(c2ccc(Cl)cc2Cl)C(=O)OC12CCCCC2 | inactive | –
